# NPC1 promoter act: NPC1 promoter activation | Huh7 NPC1 promoter luciferase reporter, 24 h | Potency, µM (doses to about 9.22 µM), usual class: activators | 2.4% of 320,000 active | AID 485313; further: nearly all actives have a fitted effect of over 60% in size
#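 Luminescence read-out of NPC1 promoter-driven luciferase in stably transfected Huh7 cells; compounds delivered in DMSO and left 24 h at 37C, 5% CO2, qHTS titration format.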
# Rab9 promoter act: activators of Rab9 promoter; Huh7 Rab9 promoter-luciferase reporter, luminescence, 24 h; Potency, µM (titrated, usually from 9.22 µM), actives largely listed as activators; 2.8% of 320,000 active; AID 485297; further: nearly all actives have a fitted effect of over 60% in size
#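 Quantitative HTS format; Huh7 Rab9-luciferase reporter cells (1500/well) receive compound 2 h post-plating, incubate 24 h at 37 °C, then get luciferase reagent for 10 min before luminescence reading.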
# SMN2 splice up: SMN2 splice variant enhancement | 2.8% of 210,000 active | AID 1458 | Potency, µM (top dose mostly 46.1 µM), actives largely listed as activators | HEK293 SMN2-luciferase splicing reporter, luminescence, 30-36 h; further: nearly all actives have a fitted effect of over 55% in size
#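 qHTS luciferase splicing reporter: luminescence rises when SMN2 exon 7 is included in transfected HEK293 cells. Compound exposure lasted 30-36 h at 37C, with 4.5 mM final sodium butyrate as control, followed by a ONE-Glo read.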
# ELG1 genotox: genotoxicity induction in ELG1-luciferase HEK293T cells | HEK293T ELG1-luciferase reporter, luminescence, 16 h | Potency, µM (titrated, usually from 46 µM), most hits filed as activators | 1.3% of 330,000 active | AID 504466; further: nearly all actives have a fitted effect of over 60% in size
#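 After overnight (16 hr) compound treatment at 37 °C, ELG1-luciferase HEK293T cells were lysed with ONE-Glo; luminescence quantified 30 min later at room temperature.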
# FLuc counter: counter-screen for miR-21 project: firefly luciferase inhibitors or activators | Potency, µM (series often up to 57.5 µM), hits mostly inhibitors | 6.9% of 360,000 active | P08659 | AID 588342 | purified FLuc, Km substrates, luminescence inhibition; further: nearly all actives have a fitted effect of over 55% in size
# Target sequence (P08659 whole entry, looked up): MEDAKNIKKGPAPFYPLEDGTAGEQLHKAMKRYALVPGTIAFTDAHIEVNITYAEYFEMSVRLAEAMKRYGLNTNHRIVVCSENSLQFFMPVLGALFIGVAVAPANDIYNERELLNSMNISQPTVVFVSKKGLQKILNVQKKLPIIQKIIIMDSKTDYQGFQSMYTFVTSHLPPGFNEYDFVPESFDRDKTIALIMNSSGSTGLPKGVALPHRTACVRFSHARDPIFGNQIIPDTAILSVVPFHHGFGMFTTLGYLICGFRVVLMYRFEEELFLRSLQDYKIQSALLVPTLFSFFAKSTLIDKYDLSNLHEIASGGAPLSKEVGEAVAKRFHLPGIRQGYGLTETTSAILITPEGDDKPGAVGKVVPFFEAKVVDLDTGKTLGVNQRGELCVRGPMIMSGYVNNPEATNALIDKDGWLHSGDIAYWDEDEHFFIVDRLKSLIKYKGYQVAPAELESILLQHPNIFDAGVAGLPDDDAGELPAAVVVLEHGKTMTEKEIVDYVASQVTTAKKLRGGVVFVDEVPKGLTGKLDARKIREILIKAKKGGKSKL
#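 Purified P. pyralis luciferase (10nM final) with 10uM D-luciferin and 10uM ATP (Km levels) in 50mM Tris acetate pH 7.5, 10mM Mg acetate, 0.01% Tween-20, 0.05% BSA; qHTS 6-point titration, ~60 µM downward; luminescence read.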
# Numbers stand for hits; i = inactive; ? = inconclusive; nt = not tested or not shown; [ ] = remark or other dose. Sampled rows, rich in hits. Any-hit rate of the full collection: about 7.4%. The call rests on the fitted dose curve; in most records, active means well fitted curve in the direction sought with a large enough effect; inconclusive means small, poorly fitted or top-dose-only effect, or another doubt; inactive means no such curve, though single readings can be large; an effect the other way counts as inactive or inconclusive.
SMILES,NPC1 promoter act,Rab9 promoter act,SMN2 splice up,ELG1 genotox,FLuc counter
Cc1cc(C)cc(NC(=O)C(=O)NCC2CCCN2S(=O)(=O)c2cccs2)c1 (stereo unspecified),i,i,nt,i,i
Cc1ccc(Cn2c(CCC(=O)O)nc3ncccc3c2=O)cc1,i,i,nt,i,i
COc1ccc2sc3ccccc3c(=O)c2c1OC,?,?,i,?,15µM
O=S(=O)(NCC(c1ccco1)N1CCOCC1)c1ccc(F)cc1 (stereo unspecified),nt,nt,nt,nt,i
COc1cc(OC)cc(C(=O)Nc2ccc(S(=O)(=O)Nc3onc(C)c3C)cc2)c1,nt,nt,i,nt,?
O=C(O)c1ccc(-n2c(/C=C\c3ccc(O)cc3)nc3ccccc3c2=O)cc1,nt,nt,i,nt,?
COc1ccccc1CNC(=O)c1csc2c1CCCC2,i,i,i,i,i
CCC(=O)Nc1ccc2oc(-c3ccccc3Br)nc2c1,1.8µM,2µM,10µM,?,3µM
C[C@H](CO)N1C[C@H](C)[C@@H](CN(C)S(=O)(=O)c2ccccc2)Oc2ccc(NS(=O)(=O)c3cccs3)cc2C1=O,nt,nt,nt,i,nt
COc1ccc(-c2cn(Cc3ccc4ccccc4c3)nn2)cc1,i,i,nt,i,i
CC(C)CN(C(=O)CN(C)CC(=O)Nc1ccccc1C#N)c1c(N)n(CC(C)C)c(=O)[nH]c1=O,nt,nt,nt,i,nt
O=C(O)/C=C\C(=O)Nc1ccc2c(c1)-c1ccccc1C2,nt,nt,i[9.22 µM],nt,nt
Cc1ccc(C(=O)/C=C/Nc2cccc(O)c2)cc1,i,?,25µM,4.1µM,0.38µM
Cc1nnc(NC(=O)c2ccc(S(=O)(=O)C(F)F)cc2)s1,?,2.24µM,nt,?,5.36µM
CCCOC(=O)c1ccc(NC(=O)/C=C/c2cccs2)cc1,i,i,i,i,24µM
CCOC(=O)c1ccc(NC(=O)CN2C(=O)CSCC2=O)cc1,i,i,i,i,15µM
CCCc1nn2c(C)c(-c3ccccc3)nc2s1,nt,nt,i,nt,1.5µM
O=C(Nc1ccccn1)c1cc(-c2ccc(Cl)s2)nc2ccccc12,i,i,nt,i,?
CCN(CC)S(=O)(=O)c1cc(C(=O)NC2CCCCC2)ccc1C,2.8µM,4µM,?,?,7.6µM
COc1cc(OC)c(NC(=O)C(C)n2nc(-c3ccc(C)cc3)c3c(c2=O)CCCC3)cc1Cl (stereo unspecified),nt,nt,i,nt,i
O=C(Nc1ccc2c(c1)OCO2)c1cc(-c2cccnc2)nc2ccccc12,i,i,i,i,?
Cc1occc1C(=O)N/N=C/C(Br)=C/c1ccccc1,1.8µM,0.89µM,8.9µM,?,2.7µM
CN(C)c1nc(Nc2ccccc2)nc(N(C)C)n1,i,i,i,i,i
CC(C)(C)C(=O)N/C(N)=N/c1nc2ccccc2o1,0.89µM,0.45µM,nt,?,i
O=C(c1cnn(-c2cccc(F)c2)c1)c1ccccc1O,?,i[1.84 µM],nt,?,3.8µM
SMILES,NPC1 promoter act,Rab9 promoter act,SMN2 splice up,ELG1 genotox,FLuc counter
O=C(Oc1cccc(F)c1)c1ccc2c(=O)n3c(nc2c1)CCC3,i,i,nt,i,15.1µM
Cc1ccc(-n2ncc3c(Nc4cccc(Cl)c4)ncnc32)c(C)c1,nt,nt,nt,nt,i
Cc1ccc(C(=O)NCc2ccco2)cc1S(=O)(=O)N1CCCC1,i,i,nt,i,i
COc1ccc(/C=C/C(=O)c2ccc(Cl)cc2)c(OC)c1,i,i,i,?,2.13µM
O=C(/C(C=Nc1cccc(C(F)(F)F)c1)=C(/O)c1ccco1)C(F)(F)F,i,i,?,?,24µM
Cc1cn2c(=O)cc(COC(=O)c3ccc(NC(=O)C(C)Oc4ccccc4)cc3)nc2s1 (stereo unspecified),nt,nt,nt,nt,i
COc1cccc(CNCCSc2nnnn2C)c1OCc1ccc(Cl)cc1Cl,nt,nt,?,nt,i
CC(C)(C)c1ccc(/C=N/Nc2ccc(C(=O)O)cc2)cc1,i,i,i[1.84 µM],?,0.19µM
C(=N\N1CCN(c2ccccn2)CC1)/c1ccccn1,i,?,nt,?,17µM
Oc1ccc2ccccc2c1C=Nc1ccccc1Br,i,i,nt,i,11µM
CC1CCCN(c2oc(-c3cccc4ccccc34)nc2C#N)C1 (stereo unspecified),?,?,i,?,5.36µM
COc1ccc(-c2nc3scc(CCNC(=O)Cc4ccc(F)cc4)n3n2)cc1,nt,nt,nt,nt,i
Cc1csc(NC(=O)c2oc3ccccc3c2C)n1,3.2µM,3.5µM,nt,?,1.7µM
COc1ccccc1/C=C\C(=O)NCC(=O)N/N=C/c1cccc(OC)c1O,i,i,nt,?,i
CC(=O)Nc1ccc(N=NC2C(=O)N(C(N)=S)N=C2C)cc1 (stereo unspecified),?,?,nt,?,12µM
CCOC(=O)c1c(C)[nH]c(C(=O)NNC(=O)c2ccc(Br)cc2)c1C,i,i,nt,i,?
O=C1C2=C(Nc3ccccc3SC2c2ccco2)c2ccccc21 (stereo unspecified),i,i,i,i,?
CC(=O)c1cc(C(=O)Nc2ccc(C(=O)O)cc2)oc1C,i,i,i,i,i
COc1ccc(NC(=O)C/C(C)=N/NC(=O)c2ccco2)c([N+](=O)[O-])c1,i,i,nt,i,i
O=C(NCc1ccccc1Cl)c1ccc2c(c1)nnn2C1CCCC1,nt,nt,nt,nt,i
C=CCn1c(-c2cccs2)nc2nc3ccccc3nc21,i,i,2.8µM,?,19µM
COC(C[C@@H]1O[C@@H]1[C@H](O)[C@@H](C)OCc1ccccc1)OC,i,i,nt,i,i
COc1ccc(-c2coc3cc(O)ccc3c2=O)cc1O,?,?,nt,13µM,9.5µM
Cn1c(CCCOc2ccc(Cl)cc2Cl)nnc1SCC(=O)Nc1cccc(F)c1,i,i,i,i,4.78µM
O=c1c2sccc2nc(SCc2cc(=O)n3ccccc3n2)n1Cc1ccccn1,?,4µM,13µM,?,i
SMILES,NPC1 promoter act,Rab9 promoter act,SMN2 splice up,ELG1 genotox,FLuc counter
COc1ccc(NC(=O)c2cccc(S(=O)(=O)Nc3ccc(Br)cc3)c2)cn1,i,i,i,i,i
O=C(CCCOc1ccc(Cl)cc1)N1CCCCC1,i,3.55µM,nt,20.6µM,i
C/C(CC(=O)Nc1cc(C)ccn1)=N\NC(=O)c1ccc(C(C)(C)C)cc1,i,i,nt,i,11µM
N/C(=N\OC(=O)CCCOc1ccc(Cl)cc1Cl)c1ccncc1,i,i,i,i,?
Cc1ccc(C(=O)NCC(=O)OCC(=O)Nc2cc(S(=O)(=O)N3CCOCC3)ccc2Cl)s1,nt,nt,nt,i,nt
O=c1oc(-c2ccccc2[N+](=O)[O-])nc2ccccc12,i,i,i,i,i
Cc1ccc(C)c(NC(=O)c2cc(C)nc3ccccc23)c1,i,i,nt,i,i
COc1cccc(C(=O)Nc2cccc3cccnc23)c1OC,i,i,nt,i,23.9µM
O=C(Nc1ccc(F)cc1)c1cc2ccccc2o1,3.5µM,3.2µM,nt,i,6.7µM
O=C(O)c1cccc(NN=C2c3ccccc3-c3ccccc32)c1,i,i,i,i,26.9µM
CC(=O)c1cccc(Nc2nc(-c3ccccc3)cs2)c1,3.2µM,1.3µM,11µM,?,3.4µM
CSc1nc2nc(C)c(CCC(=O)OCC(=O)Nc3ccc(F)cc3)c(C)n2n1,i,i,nt,i,i
C#CCSc1nnnn1-c1ccc(OCC)cc1,i,i,nt,i,i

# Assay outcomes from PubChem.
